Data published in PubChem BioAssay AID1159580 (chemical genetic matrix, 2015).
Where “and” joins values, the source holds several entries; their conditions need not be identical. Identical values can stand only once. Hit rate of the full screen: of about 5,500 compounds, about 2,000 (36%) were called active. About 18% were inconclusive and are not listed. No stated cut-off is given here; in the data, active means normalized growth mostly below about 0.91 (no sharp cut-off); inconclusive means no clear call, values can overlap the other calls; inactive means mostly above about 0.92. Some of the results follow.

Experiment: chemical genetic growth profiling, strain panel (AID 1159580);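 further: tested at 20 µM; growth read once vehicle control cultures reached saturation at 30 °C; 1 = growth at the plate median or of vehicle wells; lower values mean less growth of the strain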
Conditions: growth OD

Measured: normalized growth

CCC1C(=O)OCC1Cc1cncn1C (stereo unspecified)
inactive: S. cerevisiae deletion strains, locus YJR075W, strain HOC1, hits give low values 1.01 and 0.997 and 1.02 | S. cerevisiae deletion strains, locus YKL009W, strain mrt4, hits give low values 0.99 and 0.991 | S. cerevisiae deletion strains, locus YKL068W, hits give low values 1 and 0.995 | S. cerevisiae deletion strains, locus YKL085W, strain MDH1 (second series), hits give low values 1.01 and 1.04 | S. cerevisiae deletion strains, locus YKL085W, strain MDH1, hits give low values 1.01 and 1.04 | S. cerevisiae deletion strains, locus YKL160W, strain elf1, hits give low values 1.03 and 1.01 | S. cerevisiae deletion strains, locus YKL190W, strain CNB1, hits give low values 1.02 and 1.01 | S. cerevisiae deletion strains, locus YKR001C, strain vps1, hits give low values 1.01 | S. cerevisiae deletion strains, locus YKR026C, strain gcn3, hits give low values 1.02 and 0.993 | S. cerevisiae deletion strains, locus YKR091W, strain srl3, hits give low values 1.02 | S. cerevisiae deletion strains, locus YLL001W, strain dnm1, hits give low values 1.02 | S. cerevisiae deletion strains, locus YLL026W, hits give low values 1.01 and 1.02 | S. cerevisiae deletion strains, locus YLL041C, strain sdh2, hits give low values 1.01 and 1.02 | S. cerevisiae deletion strains, locus YLR027C, strain aat2, hits give low values 1.02 and 1.01 | S. cerevisiae deletion strains, locus YLR039C, strain RIC1, hits give low values 1.02 and 1.07 | S. cerevisiae deletion strains, locus YLR058C, strain SHM2, hits give low values 1.01 | S. cerevisiae deletion strains, locus YLR102C, strain apc9, hits give low values 1.01 and 0.998 | S. cerevisiae deletion strains, locus YLR113W, strain HOG1, hits give low values 0.972 | S. cerevisiae deletion strains, locus YLR221C, strain rsa3, hits give low values 1.02 and 1.01 | S. cerevisiae deletion strains, locus YLR258W, strain gsy2, hits give low values 1.02 and 1.01 | S. cerevisiae deletion strains, locus YLR262C, strain YPT6 (second series), hits give low values 1.04 and 1.05 | S. cerevisiae deletion strains, locus YLR262C, strain YPT6, hits give low values 1.04 and 1.1 | S. cerevisiae deletion strains, locus YLR268W, strain sec22, hits give low values 1.06 and 0.999 | S. cerevisiae deletion strains, locus YLR320W, strain mms22, hits give low values 1.03 and 1.02 | S. cerevisiae deletion strains, locus YLR330W, strain CHS5, hits give low values 1.01 | S. cerevisiae deletion strains, locus YLR342W, strain FKS1 (second series), hits give low values 0.996 and 1 | S. cerevisiae deletion strains, locus YLR342W, strain FKS1, hits give low values 1.02 | S. cerevisiae deletion strains, locus YLR357W, strain rsc2, hits give low values 0.988 and 0.997 | S. cerevisiae deletion strains, locus YLR370C, strain arc18, hits give low values 1.01 and 1.02 | S. cerevisiae deletion strains, locus YLR371W, strain rom2, hits give low values 1.01 and 0.995 | S. cerevisiae deletion strains, locus YLR384C, strain iki3, hits give low values 1.02 and 1.03 | S. cerevisiae deletion strains, locus YLR418C, strain cdc73, hits give low values 1.02 | S. cerevisiae deletion strains, locus YML016C, strain PPZ1, hits give low values 1.01 | S. cerevisiae deletion strains, locus YML032C, strain rad52, hits give low values 1.03 and 0.985 | S. cerevisiae deletion strains, locus YML120C, strain ndi1, hits give low values 1.02 and 1.03 | S. cerevisiae deletion strains, locus YML124C, strain tub3, hits give low values 1.01 and 0.994 | S. cerevisiae deletion strains, locus YMR058W, strain fet3, hits give low values 1.01 and 1.02 | S. cerevisiae deletion strains, locus YMR078C, strain ctf18, hits give low values 1.02 and 0.99 | S. cerevisiae deletion strains, locus YMR125W, strain sto1, hits give low values 1.02 | S. cerevisiae deletion strains, locus YMR129W, hits give low values 1.01 and 1.02 | S. cerevisiae deletion strains, locus YMR205C, strain PFK2, hits give low values 1.04 and 1.02 | S. cerevisiae deletion strains, locus YMR223W, strain ubp8, hits give low values 0.991 and 1 | S. cerevisiae deletion strains, locus YMR231W, strain pep5, hits give low values 1.02 and 1.01 | S. cerevisiae deletion strains, locus YMR263W, strain SAP30, hits give low values 1.01 and 0.995 and 1.02 | S. cerevisiae deletion strains, locus YMR307W, strain GAS1, hits give low values 0.989 and 1.01 and 0.99 | S. cerevisiae deletion strains, locus YNL067W, strain RPL9B, hits give low values 1.01 | S. cerevisiae deletion strains, locus YNL071W, strain lat1, hits give low values 1.01 and 1.02 | S. cerevisiae deletion strains, locus YNL128W, strain TEP1, hits give low values 1.01 | S. cerevisiae deletion strains, locus YNL153C, strain GIM3, hits give low values 1.02 and 0.971 | S. cerevisiae deletion strains, locus YNL175C, strain NOP13, hits give low values 1.01 and 0.972 | S. cerevisiae deletion strains, locus YNL183C, strain NPR1, hits give low values 0.95 | S. cerevisiae deletion strains, locus YNL197C, strain WHI3, hits give low values 1.01 and 0.989 | S. cerevisiae deletion strains, locus YNL209W, strain ssb2, hits give low values 1.02 | S. cerevisiae deletion strains, locus YNL224C, strain SQS1, hits give low values 1 and 0.989 | S. cerevisiae deletion strains, locus YNL233W, strain BNI4, hits give low values 1.01 and 1.02 | S. cerevisiae deletion strains, locus YNL248C, strain rpa49, hits give low values 1 and 1.01 | S. cerevisiae deletion strains, locus YNL250W, strain rad50, hits give low values 1.01 and 0.986 | S. cerevisiae deletion strains, locus YNL271C, strain bni1, hits give low values 1.01 | S. cerevisiae deletion strains, locus YNL298W, strain CLA4, hits give low values 1.01 and 0.999 | S. cerevisiae deletion strains, locus YNL307C, strain MCK1, hits give low values 1.02 and 1.01 | S. cerevisiae deletion strains, locus YNL322C, strain KRE1 (second series), hits give low values 1.02 | S. cerevisiae deletion strains, locus YNL322C, strain KRE1, hits give low values 1.01 | S. cerevisiae deletion strains, locus YNR049C, strain mso1, hits give low values 1.02 and 1.01 | S. cerevisiae deletion strains, locus YNR052C, strain pop2, hits give low values 1.01 and 0.997 | S. cerevisiae deletion strains, locus YOL006C, strain TOP1, hits give low values 1.1 and 1.08 | S. cerevisiae deletion strains, locus YOL012C, strain htz1 0.844 and 0.846 | S. cerevisiae deletion strains, locus YOL147C, strain pex11, hits give low values 1.02 and 0.99 | S. cerevisiae deletion strains, locus YOR001W, strain rrp6, hits give low values 0.998 and 1.02 | S. cerevisiae deletion strains, locus YOR061W, strain CKA2, hits give low values 1.01 and 1.02 | S. cerevisiae deletion strains, locus YOR069W, strain VPS5, hits give low values 1.01 | S. cerevisiae deletion strains, locus YOR070C, strain gyp1, hits give low values 1.02 | S. cerevisiae deletion strains, locus YOR080W, strain dia2, hits give low values 1.02 | S. cerevisiae deletion strains, locus YOR083W, strain WHI5 (second series), hits give low values 0.992 and 1 | S. cerevisiae deletion strains, locus YOR083W, strain WHI5, hits give low values 1.02 | S. cerevisiae deletion strains, locus YOR106W, strain vam3, hits give low values 1.02 | S. cerevisiae deletion strains, locus YOR136W, strain idh2, hits give low values 1.02 and 1 | S. cerevisiae deletion strains, locus YOR144C, strain elg1, hits give low values 1.02 and 0.993 | S. cerevisiae deletion strains, locus YOR184W, strain ser1, hits give low values 1.04 and 1.01 | S. cerevisiae deletion strains, locus YOR231W, strain MKK1, hits give low values 0.976 | S. cerevisiae deletion strains, locus YOR265W, strain rbl2, hits give low values 1.02 and 1.01 | S. cerevisiae deletion strains, locus YOR270C, strain vph1, hits give low values 1.02 and 1.07 | S. cerevisiae deletion strains, locus YOR290C, strain snf2, hits give low values 1.03 and 0.969 | S. cerevisiae deletion strains, locus YOR316C, strain cot1, hits give low values 1.02 and 0.999 | S. cerevisiae deletion strains, locus YPL051W, strain arl3, hits give low values 1.02 and 1.01 | S. cerevisiae deletion strains, locus YPL055C, strain LGE1, hits give low values 1.06 and 1 | S. cerevisiae deletion strains, locus YPL078C, strain atp4, hits give low values 1.02 and 1.01 | S. cerevisiae deletion strains, locus YPL106C, strain sse1, hits give low values 1.02 | S. cerevisiae deletion strains, locus YPL240C, strain hsp82, hits give low values 1.03 and 1.02 | S. cerevisiae deletion strains, locus YPL241C, strain CIN2, hits give low values 1.01 | S. cerevisiae deletion strains, locus YPL256C, strain CLN2, hits give low values 0.979 | S. cerevisiae deletion strains, locus YPR119W, strain clb2, hits give low values 1.01 and 0.99 | S. cerevisiae deletion strains, locus YPR141C, strain kar3, hits give low values 1.01 and 1 | S. cerevisiae deletion strains, locus YPR163C, strain tif3, hits give low values 1.03 and 0.994 | S. cerevisiae deletion strains, locus YPR167C, strain met16, hits give low values 1.02 and 0.995 | S. cerevisiae deletion strains, strain wtn01, hits give low values 1.03 and 0.997 | S. cerevisiae strains, strain wild type, hits give low values 1.01
